PubChem BioAssay AID429 (Emory University Molecular Libraries Screening Center, 2006)
In all, about 64,000 compounds went through this assay and about 220 (0.34%) were called active. The sample holds actives, similar compounds and a random draw of the others, so the mix is not that of the screen.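 How the source made its calls: active means inhibition above 50%; inactive means the rest.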

Target: Heat shock protein HSP 90-alpha (Homo sapiens) (UniProt P07900)
Experiment: tumor Hsp90 inhibitors, primary screen, cell lysate, fluorescence polarization, NCI-N417 lysate (AID 429);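 further: 0% = tracer plus lysate wells and 100% = tracer alone without lysate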
Conditions: NCI-N417 lysate Hsp90, Cy3B-geldanamycin FP displacement; at 30 µM; active compounds read high

SMILES	inhibition
CCOC(=O)CSC1=C(C#N)C(c2sccc2C)CC(=O)N1 (stereo unspecified)	-2.64% (inactive)
CCC(Sc1nncn1C)C(=O)Nc1nnc(-c2ccc(Cl)cc2)s1 (stereo unspecified)	-2.78% (inactive)
O=c1cc(-c2ccccc2)[nH]c2nc(Cl)ccc12	-1.33% (inactive)
O=C(CC1CCCCC1)Nc1c2c(nn1-c1ccc(F)cc1)CS(=O)(=O)C2	-1.94% (inactive)
CCCOC(=O)Cc1c(O)c2ccccc2[nH]c1=O	1.56% (inactive)
Cc1ccnc(N2C(=O)c3ccccc3C2Nc2ccc3c(c2)OCCO3)c1 (stereo unspecified)	1.75% (inactive)
NC(=O)Cn1c(=O)oc2ccccc21	2.54% (inactive)
COC(=O)[C@@H](NC(=O)NCc1cccc(OC)c1)C(C)C	-1.26% (inactive)
CN(c1ccccc1)c1ccc(/C=c2\s/c(=C(/C#N)C(=O)C(C)(C)C)n(Cc3ccco3)c2=O)cc1	50.6% (active)
C#CCCCNc1cc(OC)cc2cccnc12	-1.17% (inactive)
CC(C)(Oc1ccc(C2CC2(Cl)Cl)cc1)C(=O)O (stereo unspecified)	1.49% (inactive)
O=S(=O)(NCC1CCCO1)c1ccc2ccccc2c1 (stereo unspecified)	-3.52% (inactive)
CC(=O)N1CCC(C(=O)Nc2nc(-c3ccccc3)ns2)CC1	-2.79% (inactive)
CS(=O)(=O)NCc1ccc(C(=O)NCc2ccccc2)cc1	-1.87% (inactive)
Cc1cccn2c(=O)c3cc(C(=O)N4COCC4(C)C)n(C)c3nc12	0.48% (inactive)
Cc1ccc(S(=O)(=O)N2CCCC2CO)cc1 (stereo unspecified)	-1.22% (inactive)
COC(=O)Cc1csc(Nc2c(C)n(C)n(-c3ccccc3)c2=O)n1	-1.47% (inactive)
COc1cc(NC(C)CCCNC(C)C)c2ncccc2c1 (stereo unspecified)	95.6% (active)
Oc1ccc(Cn2cc[nH]c2=S)cc1	-2.1% (inactive)
COc1ccccc1Oc1ccc(S(=O)(=O)Nc2cccnc2)cc1	-4.43% (inactive)
O=C(O)CSC(NC(=O)c1cccnc1)(C(F)(F)F)C(F)(F)F	-0.65% (inactive)
Cc1cc(C)c2nc(N3CCCC3)c(C#N)cc2c1	4.01% (inactive)
CCCC(C(=O)NCc1ccco1)N(C(=O)CNS(=O)(=O)c1ccccc1)C1CCCC1 (stereo unspecified)	-1.3% (inactive)
O=C1C=C(NCCNc2c(F)c(F)c(CO)c(F)c2F)CCC1	-1.66% (inactive)

SMILES	inhibition
CSCCC(NS(=O)(=O)/C=C/c1ccccc1)C(=O)N1CCC(C)CC1 (stereo unspecified)	0.46% (inactive)
O=C(CCOc1ccccc1)NCc1ccccc1	2.46% (inactive)
CN(C)CCOC(=O)C(c1ccccc1)C1(O)CCCC1 (stereo unspecified)	-3.68% (inactive)
Cn1c(=O)[nH]c(=O)c2c1nc(Br)n2CCCCSc1nc2ccccc2o1	2.94% (inactive)
O=C(Nc1nccs1)C1CCCN1S(=O)(=O)c1cccc2cccnc12 (stereo unspecified)	-1.15% (inactive)
CCCCCC(O)c1cccc(OCc2ccc3ccccc3n2)c1 (stereo unspecified)	5.96% (inactive)
COc1ccc(CNC2CCCCC2)cc1	-2.8% (inactive)
CCCn1cc(SCC(N)=O)c2ccccc21	-4.04% (inactive)
CC12CCC(C(=O)N(CCC#N)CCC#N)(CC1=O)C2(C)C (stereo unspecified)	-2.19% (inactive)
O=C(O)CCC(=O)N(Cc1ccco1)c1nc(-c2ccccc2)cs1	-1.19% (inactive)
NS(=O)(=O)c1ccc(CCNC(=O)Nc2ccc(Cl)cc2)cc1	-2.49% (inactive)
Cc1c(-c2nn(C)c(=O)c3ccccc23)oc2ccc(F)cc2c1=O	89.8% (active)
CCCCc1nc2ccccc2c(=O)n1NC(=O)c1c(O)c2cccc3c2n(c1=O)CC3	-2.36% (inactive)
CCCC(=O)N(CCc1ccccc1)Cc1nc2ccccc2c(=O)[nH]1	-3.96% (inactive)
Cc1cc(C(F)(F)F)n2ncc(-c3ccccc3)c2n1	-3.41% (inactive)
Cn1cccc1C1(C(F)(F)F)NCCNC1=O (stereo unspecified)	-0.05% (inactive)
CC(=O)Oc1cc2c(C(=O)NCCN3CCOCC3)c(C)oc2c2ccccc12	91% (active)
COc1cc(NCCCC#N)c2ncccc2c1	-2.3% (inactive)
CC(C)(C)c1ccc(NC(=O)NCc2ccco2)cc1	-5.65% (inactive)
C=C(C)c1cccc(C(C)(C)NC(=O)N2CCN(c3ncccn3)CC2)c1	1.26% (inactive)
COc1ccc(Cl)cc1S(=O)(=O)Nc1cccc(C(=O)O)c1	-0.7% (inactive)
CCC(CC)C(=O)Nc1cc(C(=O)OC)cc(C(=O)OC)c1	-13.5% (inactive)
Cc1ccc(-c2nnc(SC(C)C#N)n2N)cc1 (stereo unspecified)	2.26% (inactive)
O=C(c1ccccc1)c1ccc2nc(N3CCCCC3)c3nncn3c2c1	-6.65% (inactive)

SMILES	inhibition
CCCCn1c(=S)[nH]c2ncccc2c1=O	-6.13% (inactive)
O=C(CCN1C(=O)c2ccccc2C1=O)NCCN1CCOCC1	-1.37% (inactive)
CC(C)(C)NCC(O)COc1cccc2[nH]c(=O)[nH]c12 (stereo unspecified)	-2.65% (inactive)
CCCc1nc2ccccc2c(=O)n1NC(=O)c1c(O)c2ccccc2[nH]c1=O	-3.13% (inactive)
O=C(Nc1ccn(Cc2ccc(F)cc2)n1)c1ccncc1	-2.29% (inactive)
CCOC(=O)Nc1ccc2c(c1)N(C(=O)CN1CCN3CCCC3C1)c1ccccc1CC2 (stereo unspecified)	-6.22% (inactive)
Cn1c(=O)c2c(nc(SCC(=O)Nc3ccccc3N3CCCCC3)n2C)n(C)c1=O	-1.91% (inactive)
Cc1ccc(C2(c3ccc(C)cc3)NC(=O)N(Cc3c(C)noc3C)C2=O)cc1	1.01% (inactive)
COc1ccc(-n2c(SCC(=O)NCc3cccs3)nnc2-c2ccoc2C)cc1	-1.94% (inactive)
O=c1cc(CSc2ccccn2)nc(N2CCN(c3ccccc3)CC2)[nH]1	-2.49% (inactive)
O=C(c1ccco1)N1CCN(C(=O)C2CC(c3ccc(Cl)c(Cl)c3)=NO2)CC1 (stereo unspecified)	-2.91% (inactive)
Cc1cc(C)nc(SCc2nnc(SCC(=O)OC3CCCCC3)o2)n1	-0.1% (inactive)
COc1cccc(NC(=O)c2ccccc2SC)c1	-1.59% (inactive)
COc1ccc(Cn2cccc(NC(=O)Nc3ccc(C#N)cc3)c2=O)cc1	-1.69% (inactive)
COc1ccc(-n2nc3c(c2NC(=O)Cc2cccc(C)c2)CS(=O)C3)cc1 (stereo unspecified)	-2.13% (inactive)
CCCCc1nc2ccccc2c(NC(=O)CN2CCN(C)CC2)c1CCC	-1.26% (inactive)
Cc1nc2ccc(S(=O)(=O)NCC(=O)O)cc2s1	-1.11% (inactive)
CC(c1cccnc1)N(CCN(C)C)C(=O)Nc1ccc(Cl)c(Cl)c1 (stereo unspecified)	-1.45% (inactive)
CC1CN(c2cc(=O)n(-c3cccc(Br)c3)c(=O)[nH]2)CC(C)O1 (stereo unspecified)	1.65% (inactive)
CCOC(=O)C1CCCN(Cc2nc(N)nc(Nc3ccc(C)cc3)n2)C1 (stereo unspecified)	-6.1% (inactive)
CCOc1ccccc1C1CC(c2ccccc2)Nc2nc(N)nn21 (stereo unspecified)	0.5% (inactive)
O=C(Nc1ccc(NC(=O)c2cccs2)cn1)c1ccco1	-0.15% (inactive)
COc1ccc(-c2nc(CS(=O)CC(=O)N3CCc4ccccc4C3)c(C)o2)cc1 (stereo unspecified)	0.64% (inactive)
CC(=O)C1=C(O)C(=O)N(c2ccc(S(N)(=O)=O)cc2)C1c1ccccc1F (stereo unspecified)	-1.25% (inactive)

SMILES	inhibition
CC(C)C(c1nnnn1C1CCCC1)N1CCN(c2ccccc2F)CC1 (stereo unspecified)	-0.85% (inactive)
Nc1ccc2c3c(cccc13)C(=O)NC2=O	7.71% (inactive)
COC(=O)c1cc(S(=O)(=O)NC2CCN(Cc3ccccc3)CC2)cn1C	-0.68% (inactive)
CCC/C(O)=C1\C(=O)CC(C)(C)CC1=Nc1ccccc1OC	-4.54% (inactive)
CC(C)NS(=O)(=O)c1ccc(OCC(=O)Nc2ccc3c(c2)OCCO3)cc1	-7.01% (inactive)
CC(=O)Oc1cccc(N2C(=O)CC(Nc3ccc(N4CCOCC4)cc3)C2=O)c1 (stereo unspecified)	10.2% (inactive)
CCOc1ccccc1N(CC(=O)NC1CCCCC1)C(=O)CCCC(=O)Nc1ccccn1	-0.59% (inactive)
O=C(c1ccco1)N1CCN=C1SCc1cccc(Cl)c1	-5.15% (inactive)
O=C(O)c1cscn1	-1.54% (inactive)
CCN(CC)S(=O)(=O)c1cccc(C(=O)Nc2cc(C)nn2-c2nc(C)cc(C)n2)c1	-2.41% (inactive)
CCCc1nc2ccccc2c(=O)n1/N=C/c1ccc(O)c(O)c1	70.7% (active)
CCN(CC)S(=O)(=O)c1ccc(C(=O)Nc2cc(Br)cc3cccnc23)cc1	1.06% (inactive)
Oc1cc2c(cc1O)CN(C(=S)NCCc1ccc(Cl)cc1)CCC2	77.6% (active)
Cc1ccc(NC(=O)CS(=O)CC(=O)N(c2ccccc2)C(C)C(=O)NC2CCCC2)cc1 (stereo unspecified)	-0.1% (inactive)
NC1CCN(O)C1=O (stereo unspecified)	-1.33% (inactive)
Cc1c(C(=O)OCC(=O)N(CCC#N)c2ccccc2)oc2c1ccc1ccccc12	0.74% (inactive)
NC(=NC(=O)c1ccccc1)C1=C(O)CCC1=O	0.78% (inactive)
CC1CCCN(C(=O)c2ccc3c(c2)C(=O)N(CCC2=CCCCC2)C3=O)C1 (stereo unspecified)	-1.14% (inactive)
CCOC(=O)C1CCN(C(=O)COc2cc(C)c(Br)c(C)c2)CC1	-0.95% (inactive)
COC1(C2=NCCN2)COc2ccccc2O1 (stereo unspecified)	1.52% (inactive)
COc1ccccc1NC(=O)CSc1nnc(Cn2nnc(-c3ccccc3)n2)n1-c1ccccc1	2.15% (inactive)
COc1cc(NCS(=O)(=O)c2ccc(C)cc2)c2ncccc2c1	-1.2% (inactive)
O=C1c2oc3ccc(Br)cc3c(=O)c2C(c2cccc(F)c2)N1CCO (stereo unspecified)	-0.86% (inactive)
COc1ccc(-c2nc(CS(=O)CC(=O)NCc3ccccn3)c(C)o2)cc1 (stereo unspecified)	71.4% (active)
